# Screens from PubChem.
# KB-V1 MDR tox = kills drug-selected multidrug resistant KB-V1 cells | KB-V1 MDR cells viability, CellTiter-Glo, 72 h | hit rate 3.4% among 400,000 | Potency, µM (doses to about 46.1 µM), hits mostly cytotoxic | AID 1347076; also: % is scaled to controls: 0 for no effect and ±100 for the full control effect; nearly all actives have a fitted effect of over 60% in size
#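 Following 72 h at 37 degrees C with compound, KB-V1 cell viability was read by CellTiter-Glo luminescence, medium being phenol-red-free DMEM plus 10% FBS; concentration-response parameters came from normalized, curve-fitted qHTS data.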
# SW480 rereplic = DNA re-replication induction in SW480 cells; SW480 DNA re-replication, Hoechst DNA content imaging, 48 h; Potency, µM (series often up to 46.1 µM), for the others: at the top dose re-replication activation, hits mostly activators; hit rate 1.8% among 340,000; also: % of control where 0% means no effect; nearly all actives have a fitted effect of over 55% in size
#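 DNA re-replication was detected as more nuclei of elevated Hoechst intensity after 48 hr exposure to compound (23 nL pinned per well of 250 cells).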
# KB-3-1 tox = kills parental KB-3-1 adenocarcinoma cells; AID 1347075; hit rate 1.4% among 400,000; Potency, µM (top dose mostly 46.1 µM), usual class: cytotoxic; KB-3-1 viability, CellTiter-Glo ATP luminescence, 72 h; also: % is scaled to controls: 0 for no effect and ±100 for the full control effect; nearly all actives have a fitted effect of over 60% in size
#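 72 h, 37 °C compound treatment of KB-3-1 parental cells; CellTiter-Glo added, 10 min, luminescence read. Data corrected against DMSO-only plates and normalized before curve fitting.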
# MCF10A rereplic = inducers of DNA re-replication in MCF 10A breast cells; Potency, µM (highest dose often 46.1 µM), for inactives: top-dose activity, positive = re-replication, hits mostly activators; AID 624296; hit rate 2.9% among 350,000; MCF 10A DNA re-replication, Hoechst nuclear intensity, 48 h; also: % of control where 0% means no effect; nearly all actives have a fitted effect of over 50% in size
# RGS4 inh = inhibitors of human regulator of G protein signaling 4; P49798; Transcreener GDP fluorescence polarization, RGS4-accelerated GTP hydrolysis; Potency, µM (doses to about 114 µM), inactives show top-dose activity change, negative = inhibition, actives largely listed as inhibitors; hit rate 0.039% among 390,000; also: % is scaled to controls: 0 for no effect and ±100 for the full control effect; nearly all actives have a fitted effect of over 75% in size
# Target sequence (P49798 whole entry, looked up): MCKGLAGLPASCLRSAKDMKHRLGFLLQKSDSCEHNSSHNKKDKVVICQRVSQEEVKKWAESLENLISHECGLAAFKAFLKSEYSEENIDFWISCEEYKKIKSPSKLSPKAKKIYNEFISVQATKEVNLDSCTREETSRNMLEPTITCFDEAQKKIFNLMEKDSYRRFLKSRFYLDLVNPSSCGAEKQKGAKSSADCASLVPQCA
#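 MLSMR compounds (23 nl, pin-transferred) preincubated 10 min at room temperature with a 500nM (2x) first reagent, then RGS4 at 900nM (2x) plus Transcreener GDP mix added; fluorescence polarization (620/688 nm) read before and after 90 min at 30 °C.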
# PTAP TSG101 blk = blocks PTAP/TSG101 interaction to inhibit HIV-1 budding | Q99816 | Fluorescence polarization, FITC-PTAP peptide / Tsg101 binding | Potency, µM (titrated, usually from 115 µM), for the others: top-dose activity change, negative = inhibition, hits mostly inhibitors | 340,000 tested, under 10 active | AID 493005; active = well fitted inhibition curve with a large enough effect in the main read-out, with a control signal flat, not every such curve was filed as active; inconclusive = small, poorly fitted or top-dose-only effect, or effect the other way, or a change in a side signal; inactive = no such curve, though single readings can be large or run the other way; also: % of control where 0% means no effect
#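 Fluorescence polarization binding of Tsg101 binding domain (10 uM final) to FITC-labeled PTAP peptide (50 nM final) in HEPES pH 7.5 buffer with NaCl, Tween 20, EDTA, TCEP. Compounds added before peptide; binding 20 min at RT.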
# * = called active by the depositor; i = inactive; ? = inconclusive; . = no result given; ! = a repeat was not active; [ ] = remark or other dose. A selection: hits, their analogues and other compounds. The true share with any hit is near 6.6%. Unless noted, calls follow the shape of the dose curve; as a rule, active = well fitted curve in the direction sought with a large enough effect; inconclusive = small, poorly fitted or top-dose-only effect, or another doubt; inactive = no such curve, though single readings can be large; an effect the other way counts as inactive or inconclusive. Potency is read from the fitted curve at half-maximal effect.
SMILES,KB-V1 MDR tox,SW480 rereplic,KB-3-1 tox,MCF10A rereplic,RGS4 inh,PTAP TSG101 blk
COC(=O)c1oc2ccc(OC)cc2c1N,i,-13%,i,2%,-24%,-2%
CS(=O)(=O)c1ccc(C(=O)Nc2ccc(N3CCCC3)cc2)c(Cl)c1,i,-5%,i,9%,-14%,-6%
CCSc1ncc(Cl)c(C(=O)N(Cc2ccc(N(C)C)cc2)Cc2ccco2)n1,.,.,.,.,15%,.
Cc1ccc(NS(=O)(=O)c2cc(C(=O)Nc3cccc(N(C)S(C)(=O)=O)c3)ccc2C)c(C)c1,16µM*,-8%,i,3%,-22%,-4%
COc1cccc(/C=C/C(=O)c2ccc3c(c2)OCO3)c1OC,23µM*,?,?,?,-40%,-3%
O=C(/C=C/c1ccccc1)c1ccc2c(c1)OCO2,i,?,i,?,-12%,-3%
CCOC(=O)C1=C(C)NC(C)=C(C(=O)OCC)C1C(=O)OCC(=O)NC(C)c1ccccc1 (configuration not stated),?,7.3µM*,?,?,-11%,-2%
COc1ccc(N(CC(=O)NCc2ccccc2Cl)S(=O)(=O)c2c(C)[nH]c(=O)[nH]c2=O)cc1,i,.,i,.,-3%,.
N/C(=N\N=Cc1ccc2c(c1)OCO2)NN=Cc1ccc2c(c1)OCO2,?,?,?,23µM*,20%,0%
CC(C)(C)CC(=O)NC(=S)NCCc1ccccc1,i,10µM*,i,?,-13%,-1%
CCCCn1c(-c2ccc(F)c(F)c2)nc2cc3[nH]c(=O)c(C(C)C)nc3cc21,i,0%,i,23µM*,-24%,1%
CC(=O)N1CCc2c(sc3c2c(=O)n(-c2ccccc2C)c(=O)n3CC(=O)Nc2ccccc2)C1,i,.,i,.,-10%,.
CCOC(=O)CNc1ccc(C(=O)OCC)cc1[N+](=O)[O-],i,-17%,i,0%,-14%,-4%
COc1ccc(-c2cc([C@H]3[C@H]4C=CC[C@@H](C)[C@@H]4C(=O)N3Cc3ccccc3)ccc2F)cc1,?,-8%[9.22 µM],16µM*,?,18%,-3%
CCCCNC(=O)C(CC)Sc1nc2ccccc2c(=O)n1Cc1ccco1 (configuration not stated),i,.,i,.,6%,.
CCOC(=O)c1c(-c2ccccc2)nnn1-c1nc(OCC)nc(N2CCCCC2)n1,21µM*,12%,?,15µM*,-2%[11.4 µM],-3%
Cc1ccc(C)c(NC(=S)/C(=C(\[O-])c2ccc(Cl)s2)[n+]2ccccc2)c1,i,-10%,i,0.65µM*,-14%,-4%
O=C(Nc1ccc2oc(-c3ccccc3)nc2c1)c1ccc2c(c1)OCCO2,8.2µM*,?,?,21µM*,-9%,0%
CCCCCCCCCCCCCC(=O)Nc1ccc(/C=C/c2ccnc3ccccc23)cc1,i,.,?,.,.,.
CCOc1ccc(C(=O)Nc2ccc3oc(-c4cccc5ccccc45)nc3c2)cc1,.,.,.,.,14%,.
C=CCn1c(SCc2c(C)noc2C)nc2ccccc2c1=O,?,0.65µM*,?,7.3µM*,15%,-4%
COc1ccc(CCNC(=O)c2c[nH]n3c(=O)c(Cc4ccccc4Cl)c(C)nc23)cc1OC,.,.,.,.,-17%,.
CN(CC(=O)Nc1ccc(F)cc1)C(=O)CSc1nnc(Cc2ccccc2)o1,16µM*,-3%,i,4%,-2%,-1%
Cc1nc2ccc(S(=O)(=O)N(CC(=O)Nc3cccc(Cl)c3)Cc3ccccc3)cc2s1,i,.,i,.,5%,.
CCN1CCN(Cc2cc(=O)oc3ccc(Cl)cc23)CC1,i,-1%,i,-4%,-2%,-5%
CCCN1CCN(C(=O)C2CCN(S(=O)(=O)c3c(C)noc3/C=C/c3ccc(C)cc3)CC2)CC1,?,16µM*,26µM*,?,-2%,-4%
Cc1cc(S(=O)(=O)N2CCN(Cc3noc(CCC(=O)N4CCCCC4)n3)CC2)ccc1F,i,.,i,.,-4%,.
O=C(N/N=C/c1ccc(F)cc1)c1cccc(NC(=O)c2ccc(F)cc2)c1,i,2%,?,21µM*,-8%,0%
